This note sets out measurements from PubChem BioAssay AID651871 (Sanford-Burnham Center for Chemical Genomics, 2012).

Values joined by “and” are separate entries in the source; they are usually repeats but may differ in a detail not shown here. Equal values may be shown once.

The assay has as its system HL-1. As to the kind of experiment: protection of cardiomyocytes from stress damage, SAR follow-up, cell-based, panel, H9c2 and HL-1, ATP luminescence, set 2 (AID 651871).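 Also: cells exposed to stressor for 2 h before ATP readout; reference of the scale not given here.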 Conditions: H9c2/HL-1 cardiomyocytes, H2O2 oxidative stress; with H2O2, run 1, at 79 µM (top of the series).
For `COc1ccc2c(c1OC)C(=O)N1c3ccccc3C(=O)N(Cc3cccc(Cl)c3Cl)C21` (centres undefined), the activity (protection/inhibition) was -0.863% and -7.11% and 4.56%.

For `CCOC(=O)c1cccc(NC(=O)CNC(=O)c2cc(-c3cc(OC)c(OC)c(OC)c3)nc3ccccc23)c1`, the activity (protection/inhibition) was found to be 56.7%.

As to `COc1ccc2nc(-c3cc(OC)c(OC)c(OC)c3)cc(C(=O)NCC(=O)Nc3ccc(C(C)=O)cc3)c2c1`, the activity (protection/inhibition) is 41.2% and 24.9%.

Regarding `COc1cc(-c2cc(C(=O)Nc3cccc(C(=O)NCc4ccccc4)c3)c3ccccc3n2)cc(OC)c1OC`, the activity (protection/inhibition) turned out to be 34.6%.
